Test results taken from PubChem BioAssay (NCI).
“And” between values parts separate entries of the source, which are not always exact repeats. Equal entries are not always repeated. About 79,000 compounds went through this panel and 15% of them were active in at least one assay; those are over-represented in the sample as a whole. Some structures have more than one record in an assay (separate samples or runs), and their calls can disagree. The source made the active and inactive calls. No stated cut-off is given here; in the data, active means growth inhibition above about 70%; inactive means the rest.

Columns and labels:
[1] = NCI Yeast Anticancer Drug Screen. Data for the rad50 strain (AID 155);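 further: 0% = growth of vehicle-only cultures of the same strain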; conditions: S. cerevisiae rad50 strain growth inhibition, stronger effect = higher value
How it was run: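 Relative growth inhibition (compound vs vehicle) was measured in yeast with a defined repair-gene alteration.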

[2] = NCI Yeast Anticancer Drug Screen. Data for the mec2-1 strain (AID 157); conditions: S. cerevisiae mec2-1 strain, stronger effect = higher value
How it was run: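 mec2-1 yeast strain, carrying an alteration in DNA damage repair or cell cycle control, was exposed to compounds; growth inhibition was measured relative to vehicle-treated controls.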

[3] = NCI Yeast Anticancer Drug Screen. Data for the sgs1 mgt1 strain (AID 161);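 further: 0% = growth of cultures given vehicle only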; conditions: S. cerevisiae sgs1 mgt1 strain, stronger effect = higher value
How it was run: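 This yeast growth screen uses a strain with defined DNA-repair lesions; compound-treated growth is compared with vehicle-treated growth.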

[4] = NCI Yeast Anticancer Drug Screen. Data for the cln2 rad14 strain (AID 165);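 further: 0% = growth equal to vehicle treated cultures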; conditions: S. cerevisiae cln2 rad14 strain, stronger effect = higher value
How it was run: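 Yeast carrying cln2 and rad14 alterations (cell cycle control and DNA damage repair) were exposed to compounds. Growth inhibition was measured against vehicle-treated controls.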

[5] = NCI Yeast Anticancer Drug Screen. Data for the bub3 strain (AID 167); conditions: S. cerevisiae bub3 mutant strain, stronger effect = higher value
How it was run: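 Screening used yeast with an engineered genetic alteration affecting cell cycle control. Compound-exposed cultures were compared with vehicle cultures, and reduced growth was taken as inhibition.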

[6] = NCI Yeast Anticancer Drug Screen. Data for the mlh1 rad18 strain (AID 175); conditions: S. cerevisiae mlh1 rad18 strain growth inhibition, stronger effect = higher value
How it was run: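 Growth inhibition of the yeast strain was measured after compound exposure and expressed relative to vehicle-treated controls. The strain carries defined defects in DNA damage repair.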

[7] = at 5.0 µM (retest, dose inferred, filed as 0.5)
[8] = at 50.0 µM (retest, dose inferred, filed as 5.0)

SMILES | growth inhibition [1, 7] | growth inhibition [1, 8] | growth inhibition ([1]; at 50.0 µM) | growth inhibition [2, 7] | growth inhibition [2, 8] | growth inhibition ([2]; at 50.0 µM) | growth inhibition [3, 7] | growth inhibition [3, 8] | growth inhibition ([3]; at 50.0 µM) | growth inhibition [4, 7] | growth inhibition [4, 8] | growth inhibition ([4]; at 50.0 µM) | growth inhibition [5, 7] | growth inhibition [5, 8] | growth inhibition ([5]; at 50.0 µM) | growth inhibition [6, 7] | growth inhibition [6, 8] | growth inhibition ([6]; at 50.0 µM)
COc1cccc(NC(=S)C(C#N)C(=O)Nc2cccc(C(F)(F)F)c2)c1 (configuration not stated) | 66% (inactive) | 95% (active) | 78.2% (active) | 74% (active) | 97% (active) | 84.9% (active) | 52% (inactive) | 91% (active) | 85.5% (active) | 52% (inactive) | 88% (active) | 43.1% (inactive) | 48% (inactive) | 95% (active) | 87% (active) | 88% (active) | 96% (active) | 70.5% (active)
O=C(Nc1cccc2c(OC(=O)C(Cl)Cl)c(N=Nc3ccc(S(=O)(=O)Nc4nccs4)cc3)cc(N=Nc3ccc(S(=O)(=O)Nc4nccs4)cc3)c12)C(Cl)Cl (tested in a mixture with another compound) | 93% (active) and 21% (inactive) | 6% (inactive) and 87% (active) | 71.8% (active) and 25.1% (inactive) | 95% (active) and 10% (inactive) | 39% (inactive) and 90% (active) | 62% (inactive) and 38.1% (inactive) | 94% (active) and 19% (inactive) | 29% (inactive) and 88% (active) | 67.2% (inactive) and 18.3% (inactive) | 93% (active) and 29% (inactive) | 34% (inactive) and 88% (active) | 56.5% (inactive) and 31.9% (inactive) | 90% (active) and 22% (inactive) | 41% (inactive) and 88% (active) | 50.2% (inactive) and 47.1% (inactive) | 85% (active) and 35% (inactive) | -14% (inactive) and 83% (active) | 81.3% (active) and 39.8% (inactive)
CCCCCCN(CCCCCC)C(=O)C1=C(C)NC(C)=C(C(=O)N(CCCCCC)CCCCCC)C1 | 1% (inactive) | 15% (inactive) | 56.4% (inactive) | -16% (inactive) | -3% (inactive) | 4.4% (inactive) | -8% (inactive) | -1% (inactive) | 85.2% (active) | 33% (inactive) | 14% (inactive) | 0.5% (inactive) | -5% (inactive) | 17% (inactive) | 34.9% (inactive) | -1% (inactive) | -13% (inactive) | 59% (inactive)
O=C1/C(=C/c2ccc(Cl)cc2)Sc2scc(-c3cccc([N+](=O)[O-])c3)[n+]21 | 26% (inactive) | 99% (active) | 89.5% (active) | 36% (inactive) | 100% (active) | 90.4% (active) | 84% (active) | 99% (active) | 91.9% (active) | 44% (inactive) | 98% (active) | 90.5% (active) | 98% (active) | 99% (active) | 89.8% (active) | 35% (inactive) | 100% (active) | 91.8% (active)
CCOC(=O)C(Cc1c[nH]c2cc([N+](=O)[O-])ccc12)NS(=O)(=O)c1ccc2ccccc2c1 (configuration not stated) | -19% (inactive) | 96% (active) | 95.3% (active) | 2% (inactive) | 98% (active) | 97.3% (active) | -4% (inactive) | 98% (active) | 97.2% (active) | -17% (inactive) | 94% (active) | 94.2% (active) | 9% (inactive) | 98% (active) | 97.8% (active) | -19% (inactive) | 97% (active) | 95.7% (active)
N#CC1Sc2ccccc2N1C(=O)OCc1ccccc1 (configuration not stated) | 7% (inactive) | 86% (active) | 90.1% (active) | 4% (inactive) | 86% (active) | 86.8% (active) | 11% (inactive) | 89% (active) | 94% (active) | 11% (inactive) | 82% (active) | 81.2% (active) | 20% (inactive) | 91% (active) | 93.5% (active) | 9% (inactive) | 90% (active) | 91.8% (active)
Cc1cc(C)[nH]c(=O)n1 | -2% (inactive) | 16% (inactive) | -22.4% (inactive) and 84.2% (active) | -1% (inactive) | 11% (inactive) | -16.4% (inactive) and 2.9% (inactive) | 2% (inactive) | 7% (inactive) | -9.15% (inactive) and 22.4% (inactive) | 6% (inactive) | 13% (inactive) | -18.1% (inactive) and 22.9% (inactive) | -4% (inactive) | -2% (inactive) | -2.25% (inactive) and 14.7% (inactive) | -2% (inactive) | 7% (inactive) | -14.6% (inactive) and 45.2% (inactive)
C=CC(=O)O | -2% (inactive) | -1% (inactive) | 9.85% (inactive) and 32.4% (inactive) | -1% (inactive) | 0% (inactive) | 21.9% (inactive) and -20.6% (inactive) | -1% (inactive) | 2% (inactive) | -3.35% (inactive) and 18.4% (inactive) | 0% (inactive) | 1% (inactive) | 20.8% (inactive) and 9.55% (inactive) | 1% (inactive) | 3% (inactive) | 47% (inactive) and 30.1% (inactive) | 1% (inactive) | -1% (inactive) | 47.5% (inactive) and 39% (inactive)
C[C@@H](O)[C@H]1CC[C@H]2[C@@H]3CCC4=C/C(=N/O)CC[C@]4(C)[C@H]3CC[C@]12C | 36% (inactive) | 51% (inactive) | 7.4% (inactive) | 15% (inactive) | 20% (inactive) | 22.2% (inactive) | 44% (inactive) | -34% (inactive) | 36.1% (inactive) | 16% (inactive) | 78% (active) | -0.05% (inactive) | -2% (inactive) | 61% (inactive) | 80.8% (active) | 54% (inactive) | 68% (inactive) | 36.1% (inactive)
COC1CC2CCC(C)[C@](O)(O2)C(=O)C(=O)N2CCCCC2C(=O)OC(C(C)CC2CCC(O)C(OC)C2)CC(=O)C(C)C=C(C)C(OC(=O)CN(C)C)C(OC)C(=O)C(C)CC(C)/C=C/C=C/C=C\1C (some centres not stated) | 37% (inactive) | 97% (active) | 89% (active) | 46% (inactive) | 97% (active) | 92.5% (active) | 97% (active) | 96% (active) | 92% (active) | 95% (active) | 94% (active) | 85.4% (active) | 50% (inactive) | 98% (active) | 91.7% (active) | 97% (active) | 96% (active) | 89.8% (active)
O=C1c2ccccc2C(=O)c2cc(S(=O)(=O)O)ccc21 | 3% (inactive) | 27% (inactive) | 73% (active) and 25.7% (inactive) | 1% (inactive) | 26% (inactive) | 36.2% (inactive) and 36.1% (inactive) | 6% (inactive) | 42% (inactive) | 67.7% (inactive) and 37% (inactive) | 6% (inactive) | 30% (inactive) | -26.8% (inactive) and 9.95% (inactive) | 0% (inactive) | 22% (inactive) | 67.3% (inactive) and 44.7% (inactive) | 7% (inactive) | 41% (inactive) | 77.7% (active) and 19.6% (inactive)
O=C1C=C(O)c2ccccc2C1=O.[Ag] | 99% (active) | 99% (active) | 88.8% (active) and 99.5% (active) | 100% (active) | 99% (active) | 75% (active) and 99.5% (active) | 99% (active) | 99% (active) | 96.4% (active) and 99.4% (active) | 100% (active) | 99% (active) | 66.2% (inactive) and 99% (active) | 99% (active) | 99% (active) | 86.3% (active) and 99.3% (active) | 99% (active) | 99% (active) | 87.5% (active) and 99.2% (active)
O=S(c1cc(Cl)cc(Cl)c1O)c1cc(Cl)cc(Cl)c1O | 66% (inactive) | 99% (active) | 99.2% (active) | 39% (inactive) | 100% (active) | 99.5% (active) | 39% (inactive) | 100% (active) | 98% (active) | 40% (inactive) | 99% (active) | 99.5% (active) | 56% (inactive) | 100% (active) | 99.5% (active) | 44% (inactive) | 99% (active) | 99.5% (active)
NC(CCCCNC(=O)c1ccccc1)C(=O)O (configuration not stated) | -1% (inactive) | 4% (inactive) | 17.2% (inactive) and -18.6% (inactive) | 3% (inactive) | 2% (inactive) | 5.85% (inactive) and -22.1% (inactive) | 0% (inactive) | -3% (inactive) | 0.1% (inactive) and -35.4% (inactive) | 3% (inactive) | 4% (inactive) | 91.9% (active) and -28.2% (inactive) | 17% (inactive) | -2% (inactive) | -5% (inactive) and -23.4% (inactive) | -3% (inactive) | -3% (inactive) | -1.1% (inactive) and -21.9% (inactive)
